Mcl1-Bid inh: disrupts binding of human Mcl-1 to Bid peptide; Q07820; TR-FRET Mcl-1/Bid-Dy647 peptide binding, 1536-well; inhibition, % at 21.7 µM; 0.97% of 220,000 active; AID 1021;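 active = compounds that cut the binding signal by more than half at the single screening dose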;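 note: His-tagged Mcl-1 with europium anti-His antibody binding Bid BH3 peptide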
Target sequence (Q07820 whole entry, looked up): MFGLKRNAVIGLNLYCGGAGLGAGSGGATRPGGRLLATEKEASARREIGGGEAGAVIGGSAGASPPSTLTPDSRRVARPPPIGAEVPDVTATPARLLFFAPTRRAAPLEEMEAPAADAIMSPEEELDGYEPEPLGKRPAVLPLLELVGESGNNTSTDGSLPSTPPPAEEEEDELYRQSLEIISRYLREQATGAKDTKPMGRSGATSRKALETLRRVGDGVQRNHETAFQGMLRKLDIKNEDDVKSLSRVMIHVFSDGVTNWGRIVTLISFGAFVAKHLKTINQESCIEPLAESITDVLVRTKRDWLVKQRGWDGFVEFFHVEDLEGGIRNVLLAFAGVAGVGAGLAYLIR
Mcl1 Noxa PPI: disrupts binding of human Mcl-1 to Noxa peptide | Q07820 | TR-FRET Mcl-1/Noxa peptide binding, 2 h | inhibition, % at 21.7 µM | 1.5% of 220,000 active | AID 1022;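 active = compounds that cut the protein-peptide binding signal by more than 50% relative to plate controls in a single-dose test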;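 note: His-tagged Mcl-1 with rhodamine Noxa BH3 peptide and terbium anti-His antibody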
L929 necroptosis: blocks zVAD induced death of L929 cells; L929 zVAD necroptosis rescue, ATP luminescence, 24 h; with zVAD 60 µM; viability rescue, % at 10 µM; 0.38% of 220,000 active; AID 1377;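 active = activation, scaled between plate controls, above about 75%, limit read from the data; inactive = activation under that limit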
Bim-Mcl-1: inhibitors of Bim-Mcl-1 interaction, human. inhibition, % at 10 µM. Q07820. 0.1% of 190,000 active. Bead-based flow cytometry, Bim peptide-Mcl-1 binding; in the data active = inhibition above about 40%
m-calpain inh: blocks pig calpain II enzyme activity | inhibition, % at 16 µM | 0.37% of 220,000 active | purified calpain II, fluorogenic peptide substrate, 30 min | AID 1236;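 active = inhibition above about 50%, limit read from the data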
TNF necrop inh: TNF-alpha cell death inhibition in Jurkat FADD-/- cells. Jurkat FADD-/- TNF necroptosis rescue, ATP luminescence, 24 h; 0 = TNF only, 100 = no-TNF cells. activation (protection from cell death), % at 10 µM. 0.068% of 220,000 active. AID 463075;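 active = activation, meaning protection from cell death, of at least 50% relative to plate controls; inactive = activation below 50%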;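 note: necroptosis triggered by 40 ng/mL TNF-alpha added together with compound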
Numbers stand for hits; – = inactive; · = no result given. Shown are actives, neighbours in structure and some others; about 2.8% of the full set was active somewhere.

SMILES | Mcl1-Bid inh | Mcl1 Noxa PPI | L929 necroptosis | Bim-Mcl-1 | m-calpain inh | TNF necrop inh
O=C(O)CCN1C(=O)/C(=C/c2cn(-c3ccccc3)nc2-c2cccs2)SC1=S | 84 | 88 | – | – | – | –
COc1cc(/C=N/NC(=O)C(=O)NCc2ccco2)cc(Cl)c1O | – | 62 | – | · | – | –
CC(=O)Nc1ccc(S(=O)(=O)NCC(C)NS(=O)(=O)c2ccc(NC(C)=O)cc2)cc1 (centres undefined) | – | – | – | – | – | –
C#CCN1C(=O)S/C(=C/C=C/c2ccc(N(C)C)cc2)C1=O | – | – | – | – | – | –
CCCn1c(=O)c(-c2nc3ccccc3[nH]2)c(O)c2ccccc21 | – | – | – | – | – | –
CN(C)S(=O)(=O)c1cccc(-c2nn(-c3ccccc3)cc2/C=C2\SC(=S)NC2=O)c1 | 88 | 108 | – | – | – | –
CCOC(=O)c1ccccc1NC(=O)CSc1nnnn1C1CCCCC1 | – | – | – | – | – | –
Cc1ccccc1NC(=O)CSc1ccc(-c2ccco2)nn1 | – | – | – | – | – | –
COc1ccc2nc(NC(=O)CSc3nnc(N)s3)sc2c1 | – | 54 | – | – | – | –
COc1ccc(NC(=O)CN(C)CC(=O)Nc2ccccc2SC)cc1 | 51 | – | – | – | – | –
Cc1ccccc1NC(=O)c1ccc(N/N=C/c2ccccc2O)c([N+](=O)[O-])c1 | – | – | – | – | 55.0 | –
Cc1nc2ccccn2c1C(=O)N=Nc1c(O)n(CCC(C)C)c2ccccc12 | – | – | – | – | – | –
C#CCOCCOCCOCCNc1nc(N2CCN(C(=O)[C@H](CCCCN)n3cc(C(N)[C@H](C)CC)nn3)CC2)nc(N2CCN(C(=O)[C@H](CCC(=O)O)n3cc(C(N)[C@H](C)CC)nn3)CC2)n1 (some centres undefined) | 75.0 | – | – | – | – | –
O=C(O)c1ccc(NCCC2=CCCCC2)c([N+](=O)[O-])c1 | – | – | – | – | – | –
CCOC(=O)C1CSC(CC(=O)Nc2ccc(Cl)cc2)C(=O)N1 (centres undefined) | – | – | – | – | – | –
CN=C1S/C(=C/c2cn(CC(=O)OC)c3ccccc23)C(=O)N1C | – | – | – | · | – | –
CN(/C=C1/C(=O)CNC1=O)CCO | – | – | – | – | – | –
c1ccc(Cn2nnc3c(NCc4ccc5c(c4)OCO5)ncnc32)cc1 | 52.2 | – | – | · | – | –
COc1ccc(C(=O)/C=C/C(=O)N(CC(=O)NC2CCCCC2)Cc2ccccc2)c(O)c1 | – | – | – | – | – | –
O=C(O)c1ccc(-n2cccc2/C=C2/NC(=O)N(c3cccc(Cl)c3)C2=O)cc1 | – | 74 | – | – | – | –
Cn1c(NC(=O)/C=C\c2ccccc2)cc(=O)n(C)c1=O | – | – | – | – | 63.8 | –
CC(=O)Nc1ccc(NC(=O)[C@@H]2CCCN2S(=O)(=O)c2ccc3c(c2)OCCO3)cc1 | – | – | – | – | – | –
CCN(CC)c1ccc(NC(=O)C2CCCN(S(=O)(=O)c3cccnc3)C2)c(C)c1 (centres undefined) | – | – | – | – | – | –
CC1=NNC(=O)/C1=C\c1cn(-c2ccccc2)nc1-c1cccs1 | – | – | · | – | – | –
CC(C)CN(CCNC(=O)CN1C(=O)CSc2ccc(S(=O)(=O)N3CCOCC3)cc21)CC(C)C | – | – | – | – | – | –
SMILES | Mcl1-Bid inh | Mcl1 Noxa PPI | L929 necroptosis | Bim-Mcl-1 | m-calpain inh | TNF necrop inh
Cc1cccc(NC(=O)CSc2nnc(-c3ccco3)c(-c3ccco3)n2)c1C | – | 95 | – | – | – | –
O=C(Nc1ccc2nc(-c3cccs3)[nH]c2c1)c1cccs1 | – | – | – | – | – | –
COc1ccccc1N1C(=O)C=C(Sc2nc(C)cc(C)n2)C1=O | – | 54.4 | – | · | – | –
O=C1CCCCCCC1Sc1ccccc1[N+](=O)[O-] (centres undefined) | – | – | – | – | – | –
CCCCn1c(SCC(=O)NC(=O)NCc2ccco2)nc2cc(S(N)(=O)=O)ccc21 | – | 62.8 | – | – | – | –
COc1ccc(N(C(=O)c2ccc(Br)o2)C2C=CS(=O)(=O)C2)cc1 (centres undefined) | – | – | – | – | – | –
CN(C)c1ccc(/C=C2/SC(=O)N(CCN=C3NS(=O)(=O)c4ccccc43)C2=O)cc1 | – | 52.3 | – | 78.0 | – | –
CCCOc1ccc(C(=O)NCC(c2ccco2)N(C)C)cc1OC (centres undefined) | 95 | – | – | – | – | –
Cn1c(NC(=O)Cc2ccc(F)cc2)cc(=O)n(C)c1=O | 65.4 | – | – | – | – | –
Cc1ccc2c(c1)NC(=O)c1cccnc1N2 | – | 76.9 | – | – | – | –
Cn1c(=O)c2c(nc(OCc3ccc4c(c3)OCO4)n2Cc2ccccc2Cl)n(C)c1=O | 50.8 | – | – | – | – | –
NS(=O)(=O)c1cccc(NC(=O)CN2CCC(Cc3ccccc3)CC2)c1 | – | – | – | – | 78.3 | –
CCOC(=O)COc1c(Br)cc(/C=C2\SC(=O)N(CC(=O)N3CCCC3)C2=O)cc1OC | – | – | – | – | – | –
O=C(Nc1ccc(-n2cnnn2)cc1)C1CCC1 | – | – | – | – | – | –
CCOc1ccccc1NC(=O)c1cc(-c2ccncc2)nc2c(Cl)cccc12 | 50.9 | – | – | – | – | –
CCCCCOCC(O)CCC(=O)NN (centres undefined) | – | – | – | – | – | –
Cc1ccc(C(=O)C2CCN(CC(=O)Nc3ccc(N(C)C)cc3)CC2)cc1 | – | – | – | – | – | –
Cc1[nH]c2ccccc2c1CN1CCc2ccccc2C1 | 51 | · | – | – | – | –
CN1CCN(c2ccc([N+](=O)[O-])cc2/C=N/NC(=O)c2cccc([N+](=O)[O-])c2)CC1 | – | 90.7 | – | – | – | –
O=C(CSc1ccccc1F)NC(=O)NCc1ccco1 | – | 51.6 | – | – | – | –
COc1ccc(/C=N/NC(=O)CN2CCSCC2)c(OC)c1 | – | 60.2 | – | – | – | –
COc1ccc(NC(=O)c2ccccc2SC)cc1 | – | – | – | – | 90 | –
O=C(CSC1=NCCN1)C1COc2ccccc2O1 (centres undefined) | – | – | – | – | – | –
COc1ccc2nc(NC(=O)c3sc4nc(C)cc(C)c4c3N)sc2c1 | – | 53 | – | · | – | –
c1ccc(Oc2cccc(OCCn3cncn3)c2)cc1 | 59 | – | – | – | – | –
SMILES | Mcl1-Bid inh | Mcl1 Noxa PPI | L929 necroptosis | Bim-Mcl-1 | m-calpain inh | TNF necrop inh
CCOC(=O)c1cccc(NC(=O)/C=C/c2cccc([N+](=O)[O-])c2)c1 | – | – | – | – | – | –
Cc1cc(-c2ccccc2)c2c(=O)[nH][nH]c2n1 | – | – | – | – | – | –
O=C1c2cccnc2C(Nc2ccccc2)N1Cc1ccco1 (centres undefined) | 60.0 | 60.2 | – | – | – | –
O=C1/C(=C/c2ccc(O)c(O)c2)SC(=S)N1Nc1ccccc1 | – | 59.9 | – | – | – | –
COc1ccc(N(C)S(=O)(=O)c2cccc(C(=O)NCC3CCCCC3)c2)cc1 | – | – | – | – | 55 | –
Cc1ccc2c(c1)C1CCCC3C1N2CC(=O)N3Cc1ccccc1 (centres undefined) | – | 51.5 | – | – | – | –

Screening data from PubChem BioAssay.
